Assay results: the supplement of paper PMC10849652
Targets with a hit are over-represented here; the source holds about 8,800 in all. About 0.5% of all pairs of compound and target were hits. Unmarked numbers belong to inactive results.

Legend:
Experiment in all cases: log2 fold change, soluble protein after heating vs DMSO (PISA); higher = thermal stabilisation; K562 lysate, 10 uM; active = over 0.2 and 3.5 SD of the protein, either way, in both replicates (recomputed)
[1] = compound: NCC(=O)Nc1ccc(-n2nc(C(F)(F)F)cc2-c2ccc3c(ccc4ccccc43)c2)cc1
How it was run: (§1)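 To prepare the extract, K562 pellets were dounce-homogenised in PBS pH 7.4 with 1 mM MgCl2, giving crude material at 1 mg/mL protein. This was treated with 10 μM compound for 30 min, then heated in aliquots for 3 min over 48°C-58°C before pooling and addition of NP-40 to 0.5% at 4°C. Centrifugation at 21,000xg for 90 min left soluble protein in the supernatant, which TMTpro 16plex LC-MS/MS quantified with equalised channel sums. Results are log-two fold changes in thermal stability compared with solvent controls, from duplicates.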

vorinostat = compound: O=C(CCCCCCC(=O)Nc1ccccc1)NO [vorinostat]
How it was run: as §1

silmitasertib = compound: O=C(O)c1ccc2c(c1)nc(Nc1cccc(Cl)c1)c1ccncc12 [silmitasertib]
How it was run: as §1

[2] = compound: O=C1NC(=O)C(c2cnc3ccccn23)=C1c1cn2c3c(cc(F)cc13)CN(C(=O)N1CCCCC1)CC2
How it was run: as §1

entospletinib = compound: c1cn2cc(-c3ccc4cn[nH]c4c3)nc(Nc3ccc(N4CCOCC4)cc3)c2n1 [entospletinib]
How it was run: as §1

UniProt Q99574, sequence (Q99574 whole entry, looked up): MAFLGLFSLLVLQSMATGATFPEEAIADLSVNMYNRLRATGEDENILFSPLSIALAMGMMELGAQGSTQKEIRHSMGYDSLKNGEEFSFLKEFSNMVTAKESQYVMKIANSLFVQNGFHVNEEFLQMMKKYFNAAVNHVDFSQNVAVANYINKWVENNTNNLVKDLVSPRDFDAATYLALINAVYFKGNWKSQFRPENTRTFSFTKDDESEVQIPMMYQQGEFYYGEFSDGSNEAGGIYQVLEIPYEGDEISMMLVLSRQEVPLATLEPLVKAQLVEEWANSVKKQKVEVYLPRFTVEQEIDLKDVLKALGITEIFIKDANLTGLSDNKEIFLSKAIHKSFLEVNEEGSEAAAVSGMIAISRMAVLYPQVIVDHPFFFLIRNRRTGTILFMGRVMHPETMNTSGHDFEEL
UniProt Q9P0P0, sequence (Q9P0P0 whole entry, looked up): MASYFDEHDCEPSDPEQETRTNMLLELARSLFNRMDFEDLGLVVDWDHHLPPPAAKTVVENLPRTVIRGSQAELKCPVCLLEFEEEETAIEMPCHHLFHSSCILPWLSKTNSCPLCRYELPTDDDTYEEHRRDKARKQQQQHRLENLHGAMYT
UniProt P78406, sequence (P78406 whole entry, looked up): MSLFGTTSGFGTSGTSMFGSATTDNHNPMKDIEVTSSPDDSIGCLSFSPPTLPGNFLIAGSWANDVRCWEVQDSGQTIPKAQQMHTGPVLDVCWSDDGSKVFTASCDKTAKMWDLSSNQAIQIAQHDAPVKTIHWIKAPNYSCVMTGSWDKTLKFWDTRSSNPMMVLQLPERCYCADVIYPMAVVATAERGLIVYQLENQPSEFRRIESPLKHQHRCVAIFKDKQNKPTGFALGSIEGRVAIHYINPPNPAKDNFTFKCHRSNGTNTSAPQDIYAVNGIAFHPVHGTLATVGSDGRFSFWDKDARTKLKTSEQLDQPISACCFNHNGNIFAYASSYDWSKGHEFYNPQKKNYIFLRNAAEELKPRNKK
UniProt P53805, sequence (P53805 whole entry, looked up): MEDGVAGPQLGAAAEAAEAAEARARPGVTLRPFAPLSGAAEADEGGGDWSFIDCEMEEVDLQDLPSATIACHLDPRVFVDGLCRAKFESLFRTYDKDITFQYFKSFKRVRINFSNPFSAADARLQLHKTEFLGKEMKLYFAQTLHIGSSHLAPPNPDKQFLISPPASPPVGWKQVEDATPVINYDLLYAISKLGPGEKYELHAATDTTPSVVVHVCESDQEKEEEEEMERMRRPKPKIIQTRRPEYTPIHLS
UniProt O94762, sequence (O94762 whole entry, looked up): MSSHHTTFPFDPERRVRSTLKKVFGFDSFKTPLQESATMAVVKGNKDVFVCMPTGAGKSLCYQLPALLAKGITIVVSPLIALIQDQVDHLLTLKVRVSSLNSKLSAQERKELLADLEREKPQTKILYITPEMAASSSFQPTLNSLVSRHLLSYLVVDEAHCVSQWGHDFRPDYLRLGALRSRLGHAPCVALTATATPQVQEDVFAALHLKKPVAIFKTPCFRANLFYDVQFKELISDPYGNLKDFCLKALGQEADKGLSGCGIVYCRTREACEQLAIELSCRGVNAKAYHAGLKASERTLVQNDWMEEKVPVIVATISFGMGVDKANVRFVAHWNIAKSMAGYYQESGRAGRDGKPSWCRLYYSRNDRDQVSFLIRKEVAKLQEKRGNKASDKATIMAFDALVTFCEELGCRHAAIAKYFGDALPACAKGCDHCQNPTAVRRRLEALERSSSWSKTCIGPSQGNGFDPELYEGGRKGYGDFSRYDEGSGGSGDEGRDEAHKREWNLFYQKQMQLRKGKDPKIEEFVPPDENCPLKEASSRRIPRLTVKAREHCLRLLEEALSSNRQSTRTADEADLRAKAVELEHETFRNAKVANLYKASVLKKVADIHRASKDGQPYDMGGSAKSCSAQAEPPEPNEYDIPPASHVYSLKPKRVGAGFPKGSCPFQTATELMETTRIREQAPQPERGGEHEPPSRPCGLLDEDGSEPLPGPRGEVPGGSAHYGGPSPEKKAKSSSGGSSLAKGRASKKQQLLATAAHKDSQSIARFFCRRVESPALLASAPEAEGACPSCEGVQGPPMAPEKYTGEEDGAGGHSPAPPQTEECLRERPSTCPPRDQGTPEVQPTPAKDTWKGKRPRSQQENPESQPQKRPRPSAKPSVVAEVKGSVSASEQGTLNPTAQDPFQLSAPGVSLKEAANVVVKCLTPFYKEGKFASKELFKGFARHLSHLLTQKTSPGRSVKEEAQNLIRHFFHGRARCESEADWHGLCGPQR
UniProt Q6UVJ0, sequence (Q6UVJ0 whole entry, looked up): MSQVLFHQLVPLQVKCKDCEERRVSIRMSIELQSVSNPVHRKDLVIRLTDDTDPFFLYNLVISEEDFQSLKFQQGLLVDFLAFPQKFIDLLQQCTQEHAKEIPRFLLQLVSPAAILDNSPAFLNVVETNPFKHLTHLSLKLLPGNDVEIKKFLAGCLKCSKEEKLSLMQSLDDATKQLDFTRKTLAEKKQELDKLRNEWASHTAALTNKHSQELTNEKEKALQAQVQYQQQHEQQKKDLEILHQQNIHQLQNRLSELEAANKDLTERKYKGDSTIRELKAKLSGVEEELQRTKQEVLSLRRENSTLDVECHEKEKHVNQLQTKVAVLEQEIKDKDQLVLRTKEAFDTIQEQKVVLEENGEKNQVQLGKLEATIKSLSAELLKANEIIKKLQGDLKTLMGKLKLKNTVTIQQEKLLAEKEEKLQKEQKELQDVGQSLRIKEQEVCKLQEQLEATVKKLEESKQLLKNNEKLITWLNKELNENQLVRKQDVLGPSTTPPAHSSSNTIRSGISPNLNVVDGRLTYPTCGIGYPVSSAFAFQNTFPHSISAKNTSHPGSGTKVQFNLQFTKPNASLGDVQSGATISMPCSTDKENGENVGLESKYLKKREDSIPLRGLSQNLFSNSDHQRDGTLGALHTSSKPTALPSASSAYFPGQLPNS
UniProt P61586, sequence (P61586 whole entry, looked up): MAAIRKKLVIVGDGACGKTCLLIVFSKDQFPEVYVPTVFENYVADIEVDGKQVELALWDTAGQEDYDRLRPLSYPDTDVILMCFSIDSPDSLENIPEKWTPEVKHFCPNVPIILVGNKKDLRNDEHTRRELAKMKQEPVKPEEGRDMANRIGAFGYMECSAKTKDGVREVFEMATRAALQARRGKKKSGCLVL
UniProt Q7Z6M1, sequence (Q7Z6M1 whole entry, looked up): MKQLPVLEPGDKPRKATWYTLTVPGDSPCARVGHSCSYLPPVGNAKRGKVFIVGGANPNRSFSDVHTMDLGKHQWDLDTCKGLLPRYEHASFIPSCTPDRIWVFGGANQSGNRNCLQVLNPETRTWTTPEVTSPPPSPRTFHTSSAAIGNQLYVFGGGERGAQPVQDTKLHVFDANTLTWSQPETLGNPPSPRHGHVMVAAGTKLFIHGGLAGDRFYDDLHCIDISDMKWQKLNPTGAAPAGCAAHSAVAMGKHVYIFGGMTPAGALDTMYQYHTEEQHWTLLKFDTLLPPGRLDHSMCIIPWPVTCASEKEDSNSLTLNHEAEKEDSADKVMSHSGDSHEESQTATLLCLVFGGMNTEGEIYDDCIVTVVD

Which log2 fold change [1] does the source give for SBF1 isoform 4 (UniProt O95248) here?
The log2 fold change was 0.013.

What about the log2 fold change (vorinostat) of the same target?
Its log2 fold change is -0.377 (active).

And the log2 fold change (silmitasertib)?
Its log2 fold change is -0.046.

And the log2 fold change [2]?
The log2 fold change was 0.056.

And the log2 fold change (entospletinib)?
Its log2 fold change is 0.005.

How did the log2 fold change [1] turn out when RHOA (UniProt P61586) was run?
Its log2 fold change is 0.03.

What about the log2 fold change (vorinostat) of the same target?
Its log2 fold change is 0.064.

And the log2 fold change (silmitasertib)?
The log2 fold change was -0.009.

And the log2 fold change [2]?
Its log2 fold change is 0.

What about the log2 fold change (entospletinib) of the same target?
Its log2 fold change is 0.022.

How did the log2 fold change [1] turn out when RECQL5 (UniProt O94762) was run?
The log2 fold change was -0.063.

What about the log2 fold change (vorinostat) of the same target?
The log2 fold change was -0.307 (active).

What about the log2 fold change (silmitasertib) of the same target?
Its log2 fold change is -0.094.

What about the log2 fold change [2] of the same target?
The log2 fold change was 0.03.

And the log2 fold change (entospletinib)?
Its log2 fold change is 0.024.

Which results are given for SASS6 (UniProt Q6UVJ0)?
log2 fold change [1]: 0.015; log2 fold change (vorinostat): -0.381 (active); log2 fold change (silmitasertib): 0.012; log2 fold change [2]: 0.021; log2 fold change (entospletinib): 0.003

What does the source list for RABEPK (UniProt Q7Z6M1)?
log2 fold change [1]: 0.008; log2 fold change (vorinostat): -0.441 (active); log2 fold change (silmitasertib): 0.032; log2 fold change [2]: 0.014; log2 fold change (entospletinib): 0.009

How did the log2 fold change [1] turn out when RCAN1 (UniProt P53805) was run?
The log2 fold change was 0.082.

What about the log2 fold change (vorinostat) of the same target?
Its log2 fold change is -0.197.

What about the log2 fold change (silmitasertib) of the same target?
Its log2 fold change is 0.02.

What about the log2 fold change [2] of the same target?
Its log2 fold change is 0.02.

What about the log2 fold change (entospletinib) of the same target?
The log2 fold change was 0.031.

Which log2 fold change [1] does the source give for SERPINI1 (UniProt Q99574) here?
Its log2 fold change is -0.04.

What about the log2 fold change (vorinostat) of the same target?
Its log2 fold change is 0.124.

What about the log2 fold change (silmitasertib) of the same target?
Its log2 fold change is -0.021.

And the log2 fold change [2]?
The log2 fold change was -0.003.

What about the log2 fold change (entospletinib) of the same target?
Its log2 fold change is -0.016.

Which results are given for RNF181 (UniProt Q9P0P0)?
log2 fold change [1]: -0.014; log2 fold change (vorinostat): 0.101; log2 fold change (silmitasertib): -0.019; log2 fold change [2]: -0.023; log2 fold change (entospletinib): -0.24 (active)

For RAE1 (UniProt P78406), which log2 fold change [1] is on record?
Its log2 fold change is 0.007.

What about the log2 fold change (vorinostat) of the same target?
Its log2 fold change is -0.126.

What about the log2 fold change (silmitasertib) of the same target?
Its log2 fold change is -0.022.

And the log2 fold change [2]?
Its log2 fold change is -0.062.

And the log2 fold change (entospletinib)?
Its log2 fold change is -0.024.
